The text below walks through data of PubChem BioAssay.

Test [1] can be described thus: reducers of endogenous Her2 protein level, primary screen, SKBR3 breast tumor cells, AlphaScreen, ATP viability (AID 461;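 active = Her2 level under about 52% in both replicate screens, with viability over 70% of control, limit read from the data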;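 for Her2 level: lower value means less Her2 protein in the cells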;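 for viability: percent of carrier control wells set as 100% viability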). Particulars: 18-24 h, measured here: SKBR3 viability, ATP luminescence, at 10 µM.
For test [2], the target named is Receptor tyrosine-protein kinase erbB-2 (Homo sapiens) (UniProt P04626). The description is as above. Conditions: 18-24 h, at 10 µM, stronger effect = lower value.
Chain of Receptor tyrosine-protein kinase erbB-2 (Homo sapiens) (P04626 whole entry, looked up): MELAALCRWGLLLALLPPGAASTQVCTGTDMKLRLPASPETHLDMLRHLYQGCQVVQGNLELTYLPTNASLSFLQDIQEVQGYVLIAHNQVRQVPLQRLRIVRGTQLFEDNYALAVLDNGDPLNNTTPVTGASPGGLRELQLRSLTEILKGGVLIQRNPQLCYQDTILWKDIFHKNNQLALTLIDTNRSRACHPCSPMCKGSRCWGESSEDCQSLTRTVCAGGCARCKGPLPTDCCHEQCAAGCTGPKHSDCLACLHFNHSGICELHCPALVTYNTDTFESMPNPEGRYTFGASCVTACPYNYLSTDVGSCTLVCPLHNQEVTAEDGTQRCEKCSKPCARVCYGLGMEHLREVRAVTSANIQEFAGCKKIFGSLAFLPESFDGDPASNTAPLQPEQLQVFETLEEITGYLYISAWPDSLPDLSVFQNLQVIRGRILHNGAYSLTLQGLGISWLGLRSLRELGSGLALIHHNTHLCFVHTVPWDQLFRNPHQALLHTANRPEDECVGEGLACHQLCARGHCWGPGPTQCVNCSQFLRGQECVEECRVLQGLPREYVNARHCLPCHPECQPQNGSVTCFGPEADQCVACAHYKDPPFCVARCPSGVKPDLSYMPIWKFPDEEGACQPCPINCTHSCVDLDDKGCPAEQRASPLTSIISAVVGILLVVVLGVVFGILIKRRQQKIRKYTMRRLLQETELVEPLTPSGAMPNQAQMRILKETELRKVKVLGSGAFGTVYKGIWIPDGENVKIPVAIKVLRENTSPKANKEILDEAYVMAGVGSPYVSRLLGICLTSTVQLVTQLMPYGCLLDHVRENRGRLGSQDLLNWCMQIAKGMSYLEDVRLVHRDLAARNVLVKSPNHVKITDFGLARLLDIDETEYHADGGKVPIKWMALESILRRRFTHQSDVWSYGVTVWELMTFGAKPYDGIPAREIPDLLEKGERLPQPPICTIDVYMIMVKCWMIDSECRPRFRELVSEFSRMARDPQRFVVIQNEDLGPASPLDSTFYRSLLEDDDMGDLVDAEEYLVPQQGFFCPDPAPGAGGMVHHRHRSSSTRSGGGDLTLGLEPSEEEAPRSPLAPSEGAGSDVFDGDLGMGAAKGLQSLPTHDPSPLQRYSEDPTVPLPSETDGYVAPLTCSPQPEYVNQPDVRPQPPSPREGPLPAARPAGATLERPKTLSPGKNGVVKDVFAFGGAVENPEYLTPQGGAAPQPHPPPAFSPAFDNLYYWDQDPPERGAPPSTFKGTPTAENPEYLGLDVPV
Test [3] in a line: SK-BR-3 cell growth inhibitors, pilot screen, 24 h, human (AID 572;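 active = viability at or below 10% of carrier control in both of two separate runs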;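 note: compound exposure lasted between 18 and 24 h rather than exactly 24 h; 100% = carrier-treated control wells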). Particulars: SK-BR-3 viability, CellTiter-Glo luminescence, at 10 µM, stronger effect = lower value.
Test [4] is described as follows: HUVEC growth inhibition – cell-based, human, primary screen (AID 575;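 active = viability at or below 30% in both replicate assays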;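 note: 100% = median of untreated cell wells with 0.1% DMSO on each plate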). Particulars: HUVEC proliferation, CellTiter-Glo luminescence, 72 h; at 10 µM; stronger effect = lower value.
The nature of test [5]: growth inhibitors of H69AR lung tumor, primary screen, human, duplicate replicates (AID 580;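 active = viability at or under a set limit in both replicates, limit being median viability minus 3 SD, cut at about 48% in these data, passing the limit was not always enough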;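 note: 100% = mean luminescence of untreated wells and 0% = no signal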). Particulars: H69AR lung tumor cells viability, ATP luminescence, 72 h; at 10 µM; stronger effect = lower value.
Test [6] in a line: reversal of MRP1-mediated doxorubicin resistance, pilot screen, H69AR cells, doxorubicin co-treatment (AID 601;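 active = viability loss from added drug above about 55%, and viability with drug at most 40%, in both replicates, limit read from the data, passing the limit was not always enough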). Particulars: CellTiter-Glo, 72 h, at 10 µM; for differential viability (reversal): stronger effect = higher value.
The nature of test [7]: 384-well plate pilot, post-Golgi transport modulator project, inhibition of yeast transport mutant growth (AID 636; in the data active = inhibition above about 31%). Conditions: absorbance 615 nm, about 18 h, stronger effect = higher value.
Test [8] can be described thus: growth suppression of yeast trafficking mutant, preliminary HTS, modulators of trafficking downstream of Golgi apparatus project, 1536-format plate, OD 615 nm (AID 637; in the data active = inhibition above about 30%). Particulars: yeast transport mutant growth, absorbance 615 nm, 18 h; stronger effect = higher value.
Test [9] in a line: OD615 S. cerevisiae growth inhibition, permissive medium, pilot counter-assay, permissive growth control for S. cerevisiae lifespan shortening project (AID 705;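 active = growth inhibition above 25% in both replicates, a cutoff set 3 SD above the mean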). Particulars: OD615, 24 h, at 10 µM, stronger effect = higher value.
Test [10] is described as follows: Restrictive medium S. cerevisiae growth inhibition, OD615, pilot screen of yeast lifespan reduction project, restrictive growth control (AID 706;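 active = growth inhibition above a set limit, 3 SD over mean compound inhibition, in both replicates, cut at about 43% in these data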;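 note: modified DeaD lifespan yeast strain shifted to restrictive glucose medium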). Conditions: OD615, 48 h, at 10 µM, stronger effect = higher value.
The nature of test [11]: viability gain of MRP-1-high H69AR cells under doxorubicin, pilot screen, MRP-1 activator project, CellTiter-Glo, duplicate (AID 807;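 active = viability increase at or above a cutoff of the median across tested compounds plus 3 SD, cut at about 8.5% in these data, passing the limit was not always enough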;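 note: compound pretreatment 18-22 h then 72 h combined with doxorubicin; 0% = doxorubicin alone and 100% = vehicle without doxorubicin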). Particulars: H69AR viability with doxorubicin, CellTiter-Glo luminescence; at 10 µM; stronger effect = higher value.
Test [12] can be described thus: growth suppression of beta-catenin knockout HCT116, pilot screen, human colon tumor cells (AID 823;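 active = cell viability at or below a set limit in both duplicate runs, the limit being the all-compound median minus 4 SD, cut at about 23% in these data, passing the limit was not always enough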;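 note: 0% = wells killed by 20 µM Hyamine and 100% = untreated DMSO cell wells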). Particulars: CellTiter-Glo, 60 h, at 10 µM, stronger effect = lower value.
A short description of test [13]: growth suppression of PTEN-deleted HCT116, pilot screen, cell-based, HCT116 clonal line, CellTiter-Glo (AID 824).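 Note: 0% = 20 µM Hyamine control and 100% = vehicle cell control.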 Particulars: 60 h, at 10 µM, stronger effect = lower value.
Test [14] is described as follows: inhibitors of the yeast RAM network, pilot screen, dse1pr::URA3 reporter, 5-FOA selection (AID 869;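 active = inhibition over a set limit, the all-compound mean plus 3 SD, in both replicate runs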;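 note: 0% = DMSO wells with no growth and 100% = 10 µM 1-NA-PP1 with full growth; RAM network block rescues cells from 5-FOA so hits raise OD615 growth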). Particulars: S. cerevisiae dse1pr::URA3 5-FOA growth, OD615, 2 d; at 10 µM; stronger effect = higher value; strain carries analog-sensitive mutant Cbk1 kinase.
A short description of test [15]: RAM signaling pathway blockade in yeast – S. cerevisiae, Pdr1DBD-CYC8 efflux-inhibited sensitized strain, primary screen (AID 1298;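 active = RAM network inhibition above 8.4% in each of two replicates, 3 SD over the compound average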;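 note: 0% = DMSO untreated cells without growth and 100% = 10 µM 1-NA-PP1 full growth; higher means more yeast growth rescued from 5-FOA killing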). Conditions: S. cerevisiae cbk1-as DSE1-URA3 strain, 5-FOA growth OD615, 2 d; at 50 µM; stronger effect = higher value.
Setting [16] is: H69AR cells + 2 uM doxorubicin, measured here: viability with 2 uM doxorubicin, stronger effect = lower value.
Where [17] appears, read: H69AR cells, compound alone cytotoxicity.

Results filed as inconclusive are left out. Activity calls are given as the source filed them.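 Rule for the calls, unless noted: active = viability at or below 27.92% in each of two runs, the all-compound median minus 4 SD; inconclusive = no clear call, values can overlap the other calls; inactive = the rest.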

`c1ccc(C(Cc2nc(-c3ccccn3)no2)c2ccccc2)cc1`: the viability in test [1] was 96%; in test [3], 96% (inactive); in test [4] it was 92.8% (inactive); in test [5], 95.2% (inactive); in test [6] (setting [16]), 107%; in [6] (setting [17]) it was 95.2%. Besides, the viability is 89.7% (inactive) in test [12] and 82.5% (inactive) in test [13]. In test [2], the Her2 level is 94% (inactive). Also, the differential viability (reversal) in [6] (H69AR cells + 2 uM doxorubicin) is -11.8% (inactive). The inhibition was -4.03% (inactive) in [7], 1.8% (inactive) in test [8] and 1.98% (inactive) in test [14]. For the same compound, the growth inhibition in [9] was -9.91% (inactive); in test [10], 12.9% (inactive). Also, the viability increase in test [11] is -2.01% (inactive). The RAM network inhibition in [15] was 6.08% (inactive).
For `CC1=C(C(=O)Nc2ccc(F)cc2)C(c2cccc(C)c2)n2nc(CCCO)nc2N1` (stereo not given), the viability was 87.5% in [1]; 87.5% (inactive) in [3]; 79% (inactive) in test [4]; 94% (inactive) in test [5]; 92.5% in test [6] (setting [16]); 94% in test [6] (setting [17]). For the same compound, the results for the viability in [12] and in test [13] were 98.2% (inactive) and 100% (inactive), respectively. In test [2], the Her2 level was 91.5% (inactive). Besides, the differential viability (reversal) in test [6] (H69AR cells + 2 uM doxorubicin) is 1.5% (inactive). The figures for the inhibition in [7], in test [8] and in test [14] were -3.73% (inactive), -2.83% (inactive) and -0.19% (inactive), respectively. Besides, the figures for the growth inhibition in [9] and in [10] were -1.56% (inactive) and -3% (inactive), respectively. Further, the viability increase in test [11] is -0.66% (inactive). Moreover, in test [15], the RAM network inhibition is 1.3% (inactive).
For the compound `CC(CCc1ccccc1)NC(=O)C1CCCN(c2nnc(-n3cccc3)s2)C1` (stereo not given), the viability is 89.5% in test [1]; 89.5% (inactive) in test [3]; 97.1% (inactive) in [4]; 82.6% (inactive) in test [5]; 82% in [6] (setting [16]); 82.6% in test [6] (setting [17]). In addition, the viability is 93.5% (inactive) in [12] and 96% (inactive) in test [13]. Moreover, in [2], the Her2 level is 86.5% (inactive). Further, the differential viability (reversal) in [6] (H69AR cells + 2 uM doxorubicin) is 0.56% (inactive). Further, the inhibition in test [7] is -0.38% (inactive); in test [8], -3.17% (inactive). Further, the growth inhibition was -16.5% (inactive) in [9] and 0.105% (inactive) in test [10]. Further, in test [11], the viability increase is -1.84% (inactive). The RAM network inhibition in test [15] was 2.83% (inactive).
For the compound `Cc1ccc(S(=O)(=O)Cc2ccc(C(=O)N3CCN(Cc4ccccc4)CC3)o2)cc1`, the viability in test [1] was 86.5%; in test [3] it was 86.5% (inactive); in test [4], 106% (inactive); in test [5], 85.8% (inactive); in [6] (setting [16]), 94.6%; in test [6] (setting [17]), 85.8%. Further, the viability in [12] is 97.3% (inactive); in test [13], 94.9% (inactive). In [2], the Her2 level is 80.5% (inactive). In addition, in [6] (H69AR cells + 2 uM doxorubicin), the differential viability (reversal) is -8.85% (inactive). In addition, the inhibition was -0.9% (inactive) in test [7], 3.5% (inactive) in test [8] and 1.59% (inactive) in test [14]. The growth inhibition is 0.06% (inactive) in [9] and -3.51% (inactive) in test [10]. For the same compound, the viability increase in test [11] is -1.59% (inactive). Also, the RAM network inhibition in [15] is 6.48% (inactive).
With `CCC(C)C(=O)Nc1nc2c(s1)C(=O)CC(C)(C)C2` (stereo not given), the viability in test [1] is 120%; in test [3], 120% (inactive); in test [4], 97.1% (inactive); in test [5], 89.5% (inactive); in test [6] (setting [16]), 88.3%; in test [6] (setting [17]), 89.5%. Moreover, the viability in test [12] was 107% (inactive); in test [13] it was 97.5% (inactive). Besides, the Her2 level in test [2] is 106% (inactive). In [6] (H69AR cells + 2 uM doxorubicin), the differential viability (reversal) is 1.27% (inactive). In addition, the inhibition in [7] is -6.27% (inactive); in test [8], -0.67% (inactive); in test [14], 2.1% (inactive). Also, the results for the growth inhibition in test [9] and in test [10] were -16.6% (inactive) and -8.86% (inactive), respectively. The viability increase in test [11] was 0.25% (inactive). Further, the RAM network inhibition in [15] was 1.9% (inactive).
For `CC(=O)C1=C(N2CCCCC2)CCC1=O`, the viability in [1] was 86%; in test [3], 86% (inactive); in test [4], 109% (inactive); in [5], 98.3% (inactive); in test [6] (setting [16]), 86.8%; in test [6] (setting [17]), 98.3%. In addition, the viability in test [12] was 94.5% (inactive); in [13] it was 94.7% (inactive). Further, the Her2 level in [2] was 101% (inactive). In addition, the differential viability (reversal) in test [6] (H69AR cells + 2 uM doxorubicin) was 11.5% (inactive). The inhibition in test [7] is -5.81% (inactive); in [8] it was 5.33% (inactive). Besides, the growth inhibition in [9] was 2.54% (inactive); in test [10], 4.54% (inactive). Further, the viability increase in test [11] is -2.01% (inactive). Besides, in test [15], the RAM network inhibition was 0.55% (inactive).
Consider `COc1ccc(N2Cc3ccccc3C2)cc1Cl`, for which the viability in [1] was 118%; in test [3] it was 118% (inactive); in test [4] it was 81.9% (inactive); in test [5] it was 89.9% (inactive); in [6] (setting [16]), 94%; in test [6] (setting [17]), 89.9%. Moreover, the values for the viability in test [12] and in test [13] were 94% (inactive) and 87.7% (inactive), respectively. The Her2 level in test [2] is 114% (inactive). Also, the differential viability (reversal) in [6] (H69AR cells + 2 uM doxorubicin) was -4.19% (inactive). Further, the inhibition is -4.27% (inactive) in test [7] and -9.17% (inactive) in test [8]. The results for the growth inhibition in test [9] and in test [10] were -2.97% (inactive) and -10.6% (inactive), respectively. In addition, the viability increase in [11] was 0.04% (inactive). Also, the RAM network inhibition in test [15] is 7.11% (inactive).
On to `CC1(C)CC(=O)c2cnc(NC(=O)Cc3ccc(Cl)cc3)nc2C1`, for which the viability was 71.5% in [1]; 71.5% (inactive) in test [3]; 96.2% (inactive) in [4]; 100% (inactive) in test [5]; 89.6% in test [6] (setting [16]); 100% in test [6] (setting [17]). Moreover, the viability in test [12] is 94.4% (inactive); in [13], 90.6% (inactive). The Her2 level in test [2] is 96.5% (inactive). Moreover, in [6] (H69AR cells + 2 uM doxorubicin), the differential viability (reversal) is 10.6% (inactive). Further, the inhibition in test [7] was -9.46% (inactive); in test [8], -0.98% (inactive); in test [14] it was 2.17% (inactive). Moreover, the growth inhibition in test [9] is -5.41% (inactive); in test [10] it was -16.6% (inactive). Also, in [11], the viability increase was 2.03% (inactive). In test [15], the RAM network inhibition was 5.3% (inactive).
For `CC1CCCN(C(=O)CN2C(=O)c3ccccc3C2=O)C1` (stereo not given), the viability in [1] is 93.5%; in test [3], 93.5% (inactive); in test [4], 93.8% (inactive); in [5] it was 84.8% (inactive); in [6] (setting [16]), 91.6%; in [6] (setting [17]) it was 84.8%. Further, the viability in [12] was 101% (inactive); in test [13], 98.7% (inactive). Also, the Her2 level in test [2] was 104% (inactive). The differential viability (reversal) in test [6] (H69AR cells + 2 uM doxorubicin) is -6.78% (inactive). Moreover, the inhibition in test [7] was -3.59% (inactive); in [8], -6.33% (inactive); in test [14], 1.7% (inactive). The results for the growth inhibition in [9] and in [10] were -15.4% (inactive) and -9.79% (inactive), respectively. In [11], the viability increase is -0.25% (inactive). Further, in [15], the RAM network inhibition was 0.38% (inactive).
